From PubChem BioAssay (NCATS)
Inconclusive results are not listed. Where a call stands in place of a potency, no number is given. Activity calls are given as the source filed them. Calls come from the whole dose curve; as a rule, active = well fitted inhibition curve with a large enough effect; inconclusive = small, poorly fitted or top-dose-only effect; inactive = flat fitted curve, though single readings scatter.

Tests used:
Assay in all cases: qHTS profiling for inhibitors of Plasmodium falciparum proliferation (AID 504749); note: nearly all actives have a fitted effect of over 60% in size
Conditions in all cases: P. falciparum in erythrocytes, SYBR Green DNA, 72 h; series mostly up to 28.7 µM
CP315 = tested on: CP315
Summary of the method: (§1)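 SYBR Green fluorescence (ex 485 nm, em 535 nm) reports parasite DNA after 72 h compound exposure of infected red cells at 0.3% parasitemia, 2.5% hematocrit; signal normalized to 0.29 uM artemisinin and vehicle wells.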

CP325 = tested on: CP325
Summary of the method: as §1

DIV14 = tested on: DIV14
Summary of the method: as §1

DIV17 = tested on: DIV17
Summary of the method: as §1

Dd2 = tested on: Dd2
Summary of the method: as §1

FAB9 = tested on: FAB9
Summary of the method: as §1

GB4 = tested on: GB4
Summary of the method: as §1

ICS = tested on: ICS
Summary of the method: as §1

JCK = tested on: JCK
Summary of the method: as §1

CP291 = tested on: CP291
Summary of the method: as §1

CP305 = tested on: CP305
Summary of the method: as §1

CP329 = tested on: CP329
Summary of the method: as §1

DFO2036 = tested on: DFO2036
Summary of the method: as §1

ECU = tested on: ECU
Summary of the method: as §1

HB3 = tested on: HB3
Summary of the method: as §1

N140 = tested on: N140
Summary of the method: as §1

CP286 = tested on: CP286
Summary of the method: as §1

CP335 = tested on: CP335
Summary of the method: as §1

CP297 = tested on: CP297
Summary of the method: as §1

DIV30 = tested on: DIV30
Summary of the method: as §1
Potency is the fitted concentration of half-maximal effect.

For `CC(C)(Cc1c[nH]c2ccccc12)NCC(O)COc1ccccc1C#N` (stereo not drawn), the Potency (CP315) was “inactive”, the Potency (CP325) was “inactive” and the Potency (DIV14) was 8.49 µM (active). For the same molecule, the Potency (DIV17) was 9.53 µM (active), the Potency (Dd2) was 12.6 µM (active) and the Potency (FAB9) was “inactive”. The Potency (GB4) was 9.53 µM (active), the Potency (ICS) was 11.2 µM (active) and the Potency (JCK) was “inactive”.
In the case of `O=C(NC1CCN(CCc2c[nH]c3ccccc23)CC1)c1ccccc1`, the Potency (CP291) is reported as “inactive”, the Potency (CP305) is reported as “inactive” and the Potency (CP315) is reported as “inactive”. The Potency (CP325) was “inactive”, the Potency (CP329) was “inactive” and the Potency (DFO2036) was “inactive”. The Potency (ECU) was “inactive”, the Potency (FAB9) was “inactive” and the Potency (HB3) was “inactive”. The Potency (ICS) was 8.91 µM (active), the Potency (JCK) was “inactive” and the Potency (N140) was “inactive”.
In the case of `Cc1ncc(CO)c(C=O)c1O`, the Potency (CP286) is reported as “inactive”, the Potency (CP335) is reported as “inactive” and the Potency (DFO2036) is reported as “inactive”. The Potency (Dd2) was “inactive”, the Potency (ECU) was “inactive” and the Potency (FAB9) was “inactive”. The Potency (HB3) was “inactive”, the Potency (ICS) was “inactive” and the Potency (JCK) was “inactive”. For the same molecule, the Potency (N140) was “inactive”.
In the case of `O=C(CN1CCN(Cc2ccc3c(c2)OCO3)CC1)N1c2ccccc2Sc2ccccc21`, the Potency (CP286) is reported as 10 µM (active), the Potency (DIV14) is reported as 12 µM (active) and the Potency (Dd2) is reported as 11.2 µM (active). For the same molecule, the Potency (FAB9) was “inactive”, the Potency (GB4) was 12 µM (active) and the Potency (ICS) was 10 µM (active). The Potency (JCK) was “inactive”.
In the case of `COC(=O)C(c1ccccc1Cl)N1CCc2sccc2C1` (stereo not drawn), the Potency (CP297) is reported as “inactive”, the Potency (DIV14) is reported as “inactive” and the Potency (DIV30) is reported as “inactive”. For the same molecule, the Potency (Dd2) was “inactive”, the Potency (FAB9) was “inactive” and the Potency (JCK) was “inactive”.
For `CNCCCCOc1ccccc1Cc1ccccc1`, the Potency (DIV14) was 3.79 µM (active), the Potency (DIV17) was 1.9 µM (active) and the Potency (Dd2) was 2.51 µM (active). The Potency (FAB9) was “inactive”, the Potency (GB4) was 1.69 µM (active) and the Potency (HB3) was “inactive”. For the same molecule, the Potency (ICS) was 11.2 µM (active).
`NC(N)=NN=C(/C=C/c1ccc([N+](=O)[O-])o1)/C=C/c1ccc([N+](=O)[O-])o1` was tested, and the Potency (CP286) was 2.24 µM (active), the Potency (CP335) was 4.78 µM (active) and the Potency (DFO2036) was 11.2 µM (active). The Potency (DIV14) was 7.57 µM (active), the Potency (DIV17) was 7.57 µM (active) and the Potency (Dd2) was 2.82 µM (active). For the same molecule, the Potency (ECU) was 12.6 µM (active), the Potency (HB3) was 2.24 µM (active) and the Potency (ICS) was 2 µM (active). For the same molecule, the Potency (N140) was 10 µM (active).
In the case of `CCCCCN=C(N)N/N=C/c1c[nH]c2ccc(OC)cc12`, the Potency (CP291) is reported as 13.5 µM (active), the Potency (CP315) is reported as “inactive” and the Potency (CP335) is reported as 6.01 µM (active). For the same molecule, the Potency (DFO2036) was 5.01 µM (active), the Potency (DIV14) was 2.69 µM (active) and the Potency (DIV17) was 1.51 µM (active). For the same molecule, the Potency (DIV30) was 12 µM (active), the Potency (Dd2) was 3.16 µM (active) and the Potency (ECU) was 8.91 µM (active). The Potency (GB4) was 5.36 µM (active), the Potency (HB3) was 3.16 µM (active) and the Potency (ICS) was 1.26 µM (active). For the same molecule, the Potency (N140) was 4.47 µM (active).
With `O=C1C(O)=C(O)C(=O)C(O)=C1O` the Potency (CP291) was “inactive”, the Potency (CP305) was “inactive” and the Potency (CP315) was “inactive”. The Potency (CP325) was “inactive”, the Potency (CP329) was “inactive” and the Potency (CP335) was “inactive”. For the same molecule, the Potency (DFO2036) was “inactive”, the Potency (DIV14) was “inactive” and the Potency (DIV17) was “inactive”. For the same molecule, the Potency (DIV30) was “inactive”, the Potency (Dd2) was 10 µM (active) and the Potency (ECU) was “inactive”. For the same molecule, the Potency (FAB9) was “inactive”, the Potency (GB4) was “inactive” and the Potency (HB3) was “inactive”. The Potency (JCK) was “inactive” and the Potency (N140) was “inactive”.
In the case of `CO[C@]12C[C@@H](COC(=O)c3cncc(Br)c3)CN(C)[C@@H]1Cc1cn(C)c3cccc2c13`, the Potency (CP315) is reported as “inactive”, the Potency (CP325) is reported as “inactive” and the Potency (CP329) is reported as “inactive”. The Potency (ECU) was “inactive”, the Potency (FAB9) was “inactive” and the Potency (HB3) was “inactive”. For the same molecule, the Potency (JCK) was “inactive”.
In the case of `O=C(CCN1CCN2CCCC2C1)N1c2ccccc2Sc2ccc(Cl)cc21` (stereo not drawn), the Potency (CP291) is reported as “inactive”, the Potency (CP297) is reported as “inactive” and the Potency (CP305) is reported as “inactive”. The Potency (CP315) was “inactive”, the Potency (CP325) was “inactive” and the Potency (CP329) was “inactive”. For the same molecule, the Potency (DFO2036) was “inactive”, the Potency (DIV14) was 4.26 µM (active) and the Potency (DIV17) was 5.36 µM (active). For the same molecule, the Potency (Dd2) was 6.31 µM (active), the Potency (ECU) was 14.1 µM (active) and the Potency (FAB9) was “inactive”. The Potency (HB3) was “inactive”, the Potency (ICS) was 5.01 µM (active) and the Potency (JCK) was “inactive”.
In the case of `CC(=O)O[C@H]1C[C@@H]2CC[C@@H]3[C@H](CC[C@@]4(C)[C@H]3C[C@H]([N+]3(C)CCCCC3)[C@@H]4OC(C)=O)[C@@]2(C)C[C@@H]1N1CCCCC1`, the Potency (CP291) is reported as “inactive”, the Potency (CP315) is reported as “inactive” and the Potency (DFO2036) is reported as “inactive”. For the same molecule, the Potency (DIV30) was “inactive”, the Potency (ECU) was “inactive” and the Potency (FAB9) was “inactive”. For the same molecule, the Potency (JCK) was “inactive” and the Potency (N140) was “inactive”.
With `Cc1ccc2c(Br)cc(Br)c(O)c2n1` the Potency (CP315) was 12 µM (active), the Potency (CP329) was 15.1 µM (active) and the Potency (DFO2036) was 10 µM (active). For the same molecule, the Potency (DIV30) was 16.9 µM (active), the Potency (Dd2) was 11.2 µM (active) and the Potency (ICS) was 11.2 µM (active). The Potency (JCK) was 10 µM (active) and the Potency (N140) was 10 µM (active).
In the case of `CN(C)CCN1C(=O)c2ccccc2N(C)c2ccccc21`, the Potency (CP297) is reported as 13.5 µM (active), the Potency (CP315) is reported as “inactive” and the Potency (CP329) is reported as “inactive”. The Potency (Dd2) was 11.2 µM (active), the Potency (ECU) was “inactive” and the Potency (FAB9) was “inactive”. For the same molecule, the Potency (GB4) was 9.53 µM (active), the Potency (HB3) was “inactive” and the Potency (ICS) was “inactive”. The Potency (JCK) was “inactive”.
With `CC(C)(C)CC(C)(C)c1ccc(O)c(-n2nc3ccccc3n2)c1` the Potency (CP291) was “inactive”, the Potency (CP297) was “inactive” and the Potency (CP305) was “inactive”. For the same molecule, the Potency (CP315) was “inactive”, the Potency (CP325) was “inactive” and the Potency (CP329) was “inactive”. For the same molecule, the Potency (DIV14) was 13.5 µM (active), the Potency (DIV17) was 13.5 µM (active) and the Potency (DIV30) was “inactive”. The Potency (Dd2) was 12.6 µM (active), the Potency (GB4) was 16.9 µM (active) and the Potency (HB3) was 11.2 µM (active). For the same molecule, the Potency (ICS) was 5.01 µM (active) and the Potency (JCK) was “inactive”.
